Bioassay records deposited in PubChem BioAssay by National Center for Advancing Translational Sciences (NCATS).
p53null 39C tox = p53 null cell cytotoxicity, nonpermissive temperature; H1299 p53-null (neo) cells, 39C, ATPlite viability, 24 h; Potency, µM (highest dose often 46.1 µM), without a hit: at the highest dose activity, negative = cell killing, hits mostly cytotoxic; 0.97% of 55,000 active;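 further: potency means the concentration at half of the fitted maximal effect; 0% = DMSO only and -100% = full killing by 100 µM tamoxifen; nearly all actives have a fitted effect of over 50% in size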
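Luminescent ATP signal reported cell survival after H1299 lines (neo, p53 null; or p53 A138V) received up to 46 uM compound and 24 hr incubation at 39C.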
mTORC1 inh = inhibitors of mTORC1 signaling in Tsc2-/- p53-/- MEF cells; Tsc2-/- p53-/- MEF, phospho-rpS6 immunofluorescence/PI, 24 h; Potency, µM (top dose mostly 38.3 µM), for the others: at the highest dose activity change, negative = inhibition, actives largely listed as inhibitors; 0.78% of 44,000 active;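 further: potency means the concentration at half of the fitted maximal effect; plate controls were DMSO for no effect and rapamycin for full effect; nearly all actives have a fitted effect of over 50% in size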
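Readout is phospho-S6 Alexa 488 signal normalized to PI per well, reported as % active cells with thresholds set from rapamycin (7.5 nM) and DMSO controls. Cells: Tsc2-/-, p53-/- MEFs, 24 hrs compound at 37 C; PI cell number serves as viability.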
p53null 32C kill = p53 null cell cytotoxicity, permissive temperature; H1299-neo p53 null cells, ATP luminescence, 24 h, 32C; 0.62% of 55,000 active; Potency, µM (top dose mostly 46.1 µM), for the others: at the top dose activity change, negative = cytotoxicity, most hits filed as cytotoxic;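 further: potency means the concentration at half of the fitted maximal effect; 0% = DMSO only and -100% = full killing by 100 µM tamoxifen; nearly all actives have a fitted effect of over 55% in size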
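AC50 values derive from Hill modelling of qHTS concentration-response data (up to 46 uM) in H1299-neo cells. Cells were treated 24 h at 32C following overnight attachment at 37C; viability was read as cellular ATP.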
PMP22 txn = modulates PMP22 transcription in S16 Schwann cells | S16 Pmp22-F2sN Schwann cells, FLuc/NLuc coincidence luminescence, 24 h | Potency, µM (top dose mostly 57.5 µM), for the others: at the highest dose activity change, negative = inhibition, actives largely listed as inhibitors | 2% of 43,000 active; active means clear falling dose curves in both reporters; inconclusive means both reporters move, but less clearly or upward; inactive means either reporter flat; the % is the NLuc reporter signal; further: potency means the concentration at half of the fitted maximal effect; on the % scale 0 is the no-effect control and ±100 the full control effect
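Luminescent read-out of sequential FLuc and NLuc signals from a reporter embedded in the Pmp22 3' UTR of S16 Schwann cells, taken after 24 h compound exposure at 37C; compounds reducing both signals score as inhibitors of expression.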
S16 viability = S16 Schwann cell cytotoxicity; Potency, µM (top dose mostly 57.5 µM), inactives show at the top dose activity change, negative = cytotoxicity, actives largely listed as cytotoxic; S16 Pmp22-F2sN Schwann cells viability, CellTiter-Glo, 24 h; AID 1508642; 0.48% of 43,000 active; further: potency means the concentration at half of the fitted maximal effect; on the % scale 0 is the no-effect control and ±100 the full control effect; nearly all actives have a fitted effect of over 65% in size
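Seed 500-1,000 S16 Pmp22-F2sN cells per well in phenol-red-free DMEM with 10% heat-inactivated FBS; pin-add 23 nL compound; incubate 24 h at 37C; add CellTiter-Glo, wait 15 min protected from light; read luminescence.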
NLuc sat counter = counter-screen for PMP22 expression modulators: NanoLuc inhibition, saturating substrate; shares compounds with PMP22 txn; Secreted NLuc enzyme (filtered S16 cell medium), Nano-Glo luminescence; Potency, µM (titrated, usually from 57.5 µM), for inactives: at the highest dose activity change, negative = inhibition, usual class: inhibitors; 4% of 690 active; AID 1508638; further: potency means the concentration at half of the fitted maximal effect; on the % scale 0 is the no-effect control and ±100 the full control effect
NLuc Km counter = inhibits NanoLuc under Km conditions, PMP22 counter-screen; shares compounds with PMP22 txn; secreted NLuc enzyme, coelenterazine luminescence, Km conditions; Potency, µM (top dose mostly 57.5 µM), inactives show at the top dose activity change, negative = inhibition, most hits filed as inhibitors; 5% of 690 active; AID 1508639; further: potency means the concentration at half of the fitted maximal effect; on the % scale 0 is the no-effect control and ±100 the full control effect
FLuc ctr PMP22 = firefly luciferase enzyme inhibition artifact for PMP22 screen | shares compounds with PMP22 txn | purified P. pyralis FLuc, luminescence, 10 min | Potency, µM (top dose mostly 57.5 µM), without a hit: top-dose activity, negative = inhibition, usual class: inhibitors | 690 tested, under 10 active; further: % of control where 0% means no effect
Target sequence (P08659 whole entry, looked up): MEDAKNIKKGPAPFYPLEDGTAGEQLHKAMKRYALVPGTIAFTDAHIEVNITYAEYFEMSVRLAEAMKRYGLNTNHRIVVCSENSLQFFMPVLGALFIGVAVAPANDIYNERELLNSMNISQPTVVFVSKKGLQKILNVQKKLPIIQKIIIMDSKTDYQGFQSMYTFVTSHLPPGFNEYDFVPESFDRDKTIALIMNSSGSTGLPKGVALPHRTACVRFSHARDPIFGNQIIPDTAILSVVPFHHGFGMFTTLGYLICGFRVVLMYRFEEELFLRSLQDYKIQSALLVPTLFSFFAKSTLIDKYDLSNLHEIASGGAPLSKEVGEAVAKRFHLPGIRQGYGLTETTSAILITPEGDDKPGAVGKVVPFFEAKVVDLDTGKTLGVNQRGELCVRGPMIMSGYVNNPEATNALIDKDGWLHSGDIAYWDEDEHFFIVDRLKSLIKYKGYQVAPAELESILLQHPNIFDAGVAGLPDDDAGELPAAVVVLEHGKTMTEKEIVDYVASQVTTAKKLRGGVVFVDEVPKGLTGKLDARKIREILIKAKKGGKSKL
S16 viab conf = confirmation of cytotoxicity in S16 Pmp22-F2sN Schwann cells (luciferase reporters placed in the Pmp22 gene); AID 1508641; shares compounds with PMP22 txn; S16 Schwann cells viability, CellTiter-Glo ATP luminescence, 24 h; Potency, µM (doses to about 57.5 µM), for the others: at the highest dose activity change, negative = viability loss, hits mostly cytotoxic; 7% of 690 active; further: potency means the concentration at half of the fitted maximal effect; on the % scale 0 is the no-effect control and ±100 the full control effect
PMP22 txn cnf = PMP22 transcription modulation, confirmatory; S16 Schwann cells Pmp22-F2sN, dual luciferase, 24 h; shares compounds with PMP22 txn; 22% of 690 active; Potency, µM (top dose mostly 57.5 µM), without a hit: at the top dose activity change, negative = inhibition, usual class: inhibitors; active means clear falling dose curves in both reporters; inconclusive means both reporters move, but less clearly or upward; inactive means either reporter flat; the % is the FLuc reporter signal; further: potency means the concentration at half of the fitted maximal effect
PMP22 prot conf = rat PMP22 protein level modulation, confirmatory. shares compounds with PMP22 txn. S16 Schwann cells Pmp22-HiBiT, luminescence, 48 h. Potency, µM (doses to about 27.9 µM), for the others: top-dose activity change, negative = inhibition, usual class: inhibitors. 95 tested, under 10 active. AID 1508647
Target sequence (P25094 whole entry, looked up): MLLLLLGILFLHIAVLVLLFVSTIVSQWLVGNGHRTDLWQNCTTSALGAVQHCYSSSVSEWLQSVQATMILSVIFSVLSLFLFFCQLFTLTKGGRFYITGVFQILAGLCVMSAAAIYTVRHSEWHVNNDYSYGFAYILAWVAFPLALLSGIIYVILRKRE
* = called active by the depositor; ? = inconclusive; . = no result shown. Sampled rows, rich in hits. Any-hit rate of the full collection: about 3.2%. Unless noted, the call rests on the fitted dose curve; in most records, active means well fitted curve in the direction sought with a large enough effect; inconclusive means small, poorly fitted or top-dose-only effect, or another doubt; inactive means no such curve, though single readings can be large; an effect the other way counts as inactive or inconclusive.

SMILES | p53null 39C tox | mTORC1 inh | p53null 32C kill | PMP22 txn | S16 viability | NLuc sat counter | NLuc Km counter | FLuc ctr PMP22 | S16 viab conf | PMP22 txn cnf | others
O=C(NCCSc1c(-c2ccc(Br)cc2)[nH]c2ccccc12)c1ccc(S(=O)(=O)N2CCOCC2)cc1 | -7% | -16% | 11% | 8µM* | -19% | -10% | 5% | 9% | 1% | ?
Cc1ccc(NC(=O)CSc2nnc(NC(=O)NC3CCCCC3)s2)cc1 | 18% | -8% | ? | -3% | 7% | . | . | . | . | .
CCCCn1cc2c(c1-c1ccccc1Br)c(=O)n(C)c(=O)n2C | -14% | -4% | 0% | 15µM* | 4% | ? | -15% | -1% | 0% | -41%
Cc1cccc(OCc2ccc(-c3nc(C#N)c(N4CCN(c5ccccc5)CC4)o3)o2)c1 | -9% | 3% | -6% | -24% | 14% | . | . | . | . | .
COc1ccc(C(=O)Nc2cc(C(F)(F)F)ccc2N2CCN(c3ccccc3)CC2)cc1OC | -4% | 4% | ? | -15% | 7% | . | . | . | . | .
Cc1ccc(CNC(=O)Cn2c(=O)n(-c3cccc(Cl)c3)c(=O)c3sc4ccccc4c32)cc1 | 7% | -5% | ? | 9.5µM* | 5% | -7% | -3% | -4% | ? | ?
CCOc1cc(C2CC(=O)Nc3cc4c(cc32)OCCO4)ccc1O (configuration not stated) | -8% | -1% | 8% | -30% | ? | . | . | . | . | .
Cc1ccc(C)c(NC(=O)CSc2nc(=O)n(Cc3ccncc3)c3c2CCC3)c1 | -11% | -13% | 5% | -11% | 9% | . | . | . | . | .
Cc1ccc(CCNC(=O)C2CCN(c3nnc(C)c4c(C)n(-c5ccccc5)nc34)CC2)cc1 | 30% | 0% | 6% | -20% | -1% | . | . | . | . | .
O=C(Nc1ccc2oc(=O)ccc2c1)c1cc2ccccc2o1 | -10% | . | -6% | . | . | . | . | . | . | .
Cc1ncc(CO)c2c1Oc1nc(-c3ccccc3)nc(SCC(=O)N3CCCCC3)c1C2 | -22% | -2% | 3% | 12µM* | 1% | -5% | 1% | 2% | ? | ?
CCc1cccc(C)c1NC(=O)c1nc2ccccc2nc1N1CCCCC1 | -9% | -8% | 8% | ? | 0% | -5% | ? | 2% | 9% | -27%
COC(=O)c1ccc(Nc2nc(-c3ccccc3Cl)nc3ccccc23)cc1 | ? | 4% | 8% | ? | 19% | . | . | . | . | .
Cc1cccc(CCn2c(=O)c3ccccc3n(CC(=O)Nc3ccccc3F)c2=O)c1 | 9% | -19% | -15% | 16µM* | 25% | -2% | 4% | 3% | -8% | -22%
COc1cc(C2CC(=O)Nc3cc4c(cc32)OCCO4)cc(Br)c1OC (configuration not stated) | -9% | ? | 16% | 0.67µM* | ? | -4% | -8% | 4% | -4% | ?
Cn1c(=O)c2cc(C(=O)NCCCN3CCN(c4cccc(Cl)c4)CC3)sc2c2ccccc21 | ? | -1% | -6% | -28% | -1% | . | . | . | . | .
COc1ccc(NC(=O)Nc2cc(-c3cn4cccnc4n3)ccc2OC)cc1 | -25% | ? | -7% | -2% | 20% | . | . | . | . | .
CCN(CC)CCNC(=O)c1cc(-c2ccc(Br)s2)nc2ccccc12 | 25µM* | ? | 18% | 20µM* | 32µM* | -13% | ? | -16% | ? | 17µM* | PMP22 prot conf=-2%
CCOCCCNC(=O)NC(C)c1c(-n2cccc2)sc2c1CCN(CC)C2 (configuration not stated) | 12% | 1% | 3% | 16µM* | 1% | -6% | 0% | 7% | -21% | 14%
COc1ccc(-c2csc3ncnc(Nc4ccc(OC)cc4OC)c23)cc1 | 20% | 0% | 2% | ? | -21% | . | . | . | . | .
CC(C)Cn1c(-c2ccccc2Cl)nc2ccccc21 | -27% | -8% | -9% | 5% | 2% | . | . | . | . | .
O=C(COc1ccc(F)cc1)Nc1ccc2nc(SCC(=O)N3CCc4ccccc43)sc2c1 | -9% | -1% | -7% | 3µM* | 13% | ? | -11% | -1% | -20% | ?
Cc1[nH]c2ccccc2c1C1(O)C(=O)N(Cc2ccccc2)c2ccc(Br)cc21 (configuration not stated) | ? | ? | 18% | 16µM* | -9% | -16% | ? | -1% | ? | ?
Cc1ccc(-n2ncc(C(=O)NCCN3CCCC3)c2C2CCN(C(=O)OC(C)(C)C)CC2)cc1 | 0% | 0% | 4% | ? | -3% | . | . | . | . | .
CCOC(=O)N1CCN(Cc2nc3cc(NC(=O)CC)ccc3n2C(C)C)CC1 | -11% | ? | 6% | 5.3µM* | -17% | -5% | -3% | 1% | 7% | ?
CCOc1ccccc1CNC(=O)c1oc2ccc3c(c2c1C)C(=O)CC(C)(C)O3 | 6% | 1% | ? | ? | ? | . | . | . | . | .
O=C(Nc1ccc(Br)c2cccnc12)c1cccc2ccccc12 | -13% | -5% | -3% | 16µM* | 14% | -10% | 1% | 2% | 13% | ?
